Assay outcomes deposited in PubChem BioAssay by National Center for Advancing Translational Sciences (NCATS).
Only some compounds are listed: those with a hit (about 2.2% of all), similar ones and a draw of the others.
HepG2 tox-1 = HepG2 cytotoxicity, counter-screen for TGF-b inhibitors | HepG2 CAGA-GFP viability, ATP luminescence, 18 h | Potency, µM (top dose mostly 46.1 µM), for inactives: at the top dose activity change, negative = cytotoxicity, hits mostly cytotoxic | actives 0.76% (n = 410,000); note: potency is the fitted concentration of half-maximal effect
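HepG2 CAGA-GFP cells (1000/well, DMEM with 1% FBS) received compound, then TGF-beta at 500 pg/mL final, and were incubated 18 hours at 37 degrees C. Viability was read by CellTiter-Glo luminescence. Media-only wells were set as complete cell-killing and DMSO as no toxicity.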
S2 tox = viability counter-screen for ATXN expression inhibitors; S2 cells (HEK-293 line with an ATXN2-luciferase reporter) viability, CellTiter-Fluor protease fluorescence, 24 h; Potency, µM (highest dose often 56.7 µM), usual class: cytotoxic; actives 0.49% (n = 400,000); AID 651635; note: potency is the fitted concentration of half-maximal effect; nearly all actives have a fitted effect of over 40% in size
ATXN2 expr inh = inhibitors of ATXN2 expression | actives 0.72% (n = 360,000) | HEK-293 ATXN2-luciferase reporter, luminescence, 24 h | Potency, µM (highest dose often 57 µM), inactives show top-dose activity change, negative = inhibition, usual class: inhibitors; note: potency is the fitted concentration of half-maximal effect; % is set by controls: 0 for no effect and ±100 for the full control effect; nearly all actives have a fitted effect of over 55% in size
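qHTS (up to 57 uM final) was run with 24 h compound exposure of reporter cells at 37 °C. Each well was multiplexed: SteadyGlo luminescence measured ATXN2-luciferase expression after a fluorogenic Gly-Phe-AFC viability readout (25 uM final).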
TGFb inhibitor = blocks TGF-b signaling | Potency, µM (titrated, usually from 46.1 µM), without a hit: at the highest dose activity, negative = inhibition, usual class: inhibitors | AID 588855 | HepG2 CAGA-GFP TGF-b/SMAD3 reporter, GFP fluorescence, 18 h; TGF-beta stimulated, 500 pg/mL final | actives 1.2% (n = 410,000); note: potency is the fitted concentration of half-maximal effect; % is set by controls: 0 for no effect and ±100 for the full control effect; nearly all actives have a fitted effect of over 65% in size
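Per well, imaged GFP fluorescence of HEPG2 CAGA-GFP cells gives the signal; cells get compound, then TGF-beta (500 pg/mL final), 18 h at 37 degrees C; %Activity versus -TGF-beta and +DMSO controls.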
LDHA inh = inhibitors of human lactate dehydrogenase A; P00338; purified LDHA, NADH/diaphorase-resazurin fluorescence; hits give low values; activity change, % (values are at about 110 or 230 µM); actives 0.15% (n = 480,000); AID 1347041; in the data active = activity change below about -30%; inconclusive = mostly about -25% to -30%;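 note: plate controls were DMSO wells for no effect and wells without enzyme for full effect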
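Enzyme activity of human lactate dehydrogenase 5 (2 nM; 0.06 mM NADH, 0.2 mM pyruvate, 5 min, RT) is measured via a resazurin/diaphorase fluorescence readout of residual NADH.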
IDH1 R132H inh = inhibitors of human mutant IDH1 R132H; O75874; IDH1-R132H enzyme, NADPH consumption, diaphorase/resazurin fluorescence; Potency, µM (titrated, usually from 76.6 µM), for the others: at the top dose activity change, negative = inhibition, usual class: inhibitors; actives 0.093% (n = 390,000); AID 602179; note: potency is the fitted concentration of half-maximal effect; % is set by controls: 0 for no effect and ±100 for the full control effect; nearly all actives have a fitted effect of over 65% in size
Target sequence (O75874 whole entry R132H, stated change not applied): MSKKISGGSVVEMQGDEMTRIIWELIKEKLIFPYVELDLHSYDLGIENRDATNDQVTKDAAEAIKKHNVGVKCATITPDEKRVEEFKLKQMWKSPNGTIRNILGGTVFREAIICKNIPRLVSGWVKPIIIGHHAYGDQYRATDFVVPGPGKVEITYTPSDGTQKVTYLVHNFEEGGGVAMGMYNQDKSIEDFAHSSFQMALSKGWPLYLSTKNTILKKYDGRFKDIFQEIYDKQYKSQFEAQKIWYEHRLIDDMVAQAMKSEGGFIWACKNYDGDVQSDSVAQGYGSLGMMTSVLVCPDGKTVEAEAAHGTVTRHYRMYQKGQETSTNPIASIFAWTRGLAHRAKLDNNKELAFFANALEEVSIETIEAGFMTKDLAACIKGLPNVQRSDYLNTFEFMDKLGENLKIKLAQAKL
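IDH1-R132H (0.5 ug/mL) preincubated 30 min with compound, then NADPH (0.016 mM) and alpha-KG (2 mM) added; 80 min at RT, pH 7.5. Remaining NADPH coupled via diaphorase/resazurin to fluorescence (540/590 nm); concentration-response curves normalized to no-enzyme control.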
TGFb confirm = confirmation of TGF-b signaling inhibitors in HepG2 reporter cells | shares compounds with TGFb inhibitor | HepG2 CAGA-GFP TGF-b reporter, GFP fluorescence, 18 h; cells stimulated with TGF-beta, 500 pg/mL | Potency, µM (highest dose often 46.1 µM), inactives show top-dose activity, negative = inhibition, hits mostly inhibitors | actives 63% (n = 1,600) | AID 720534; note: potency is the fitted concentration of half-maximal effect; % is set by controls: 0 for no effect and ±100 for the full control effect; nearly all actives have a fitted effect of over 65% in size
HepG2 tox-2 = toxic to HepG2 cells in TGF-b counterscreen. actives 27% (n = 1,600). shares compounds with TGFb inhibitor. AID 720535. HepG2 CAGA-GFP viability, ATP luminescence, 18 h; cells stimulated with TGF-beta, 500 pg/mL. Potency, µM (top dose mostly 46.1 µM), for the others: top-dose activity, negative = cytotoxicity, actives largely listed as inhibitors; note: potency is the fitted concentration of half-maximal effect; % is set by controls: 0 for no effect and ±100 for the full control effect; nearly all actives have a fitted effect of over 70% in size
CCL64 TGFb inh = TGF-b inhibition, CCL64 orthogonal assay; Potency, µM (series often up to 46.1 µM), for the others: top-dose activity, negative = inhibition, hits mostly inhibitors; actives 41% (n = 1,600); CCL64 CAGA-GFP reporter, TGF-b stimulated, GFP fluorescence, 18 h; shares compounds with TGFb inhibitor; note: potency is the fitted concentration of half-maximal effect; nearly all actives have a fitted effect of over 65% in size
COP TGFb inh = blocks TGF-b signaling in HepG2 COP reporter; shares compounds with TGFb inhibitor; HepG2 COP-GFP TGF-b reporter, GFP fluorescence, 18 h; cells stimulated by added recombinant TGF-beta; Potency, µM (titrated, usually from 46.1 µM), for the others: top-dose activity, negative = inhibition, most hits filed as inhibitors; actives 3% (n = 1,600); AID 720537; note: potency is the fitted concentration of half-maximal effect; nearly all actives have a fitted effect of over 70% in size
* = called active by the depositor; [ ] = remark or other dose. Unless noted, calls come from the whole dose curve; as a rule, active = well fitted curve in the direction sought with a large enough effect; inconclusive = small, poorly fitted or top-dose-only effect, or another doubt; inactive = no such curve, though single readings can be large; an effect the other way counts as inactive or inconclusive.

Screening O=C(CCC(=O)c1ccc(F)cc1)Nc1cccc(S(=O)(=O)Nc2cccc(Cl)c2)c1 returned HepG2 tox-1 -28%, S2 tox inactive, ATXN2 expr inh 0%, TGFb inhibitor 13µM*, LDHA inh 0, IDH1 R132H inh -1%, TGFb confirm inconclusive, HepG2 tox-2 inconclusive, CCL64 TGFb inh inconclusive and COP TGFb inh 19%.
Cc1ccc(NS(=O)(=O)c2ccc(N3CCN(c4ccc(O)cc4)CC3)c([N+](=O)[O-])c2)c(C)c1 was read as HepG2 tox-1 -4%, S2 tox inactive, ATXN2 expr inh inconclusive, TGFb inhibitor 14µM*, LDHA inh 13, IDH1 R132H inh -3%, TGFb confirm 12µM*, HepG2 tox-2 inconclusive, CCL64 TGFb inh inconclusive and COP TGFb inh 69%.
CCOc1ccc(Cl)cc1-c1cc(C(=O)NCc2cc(C(F)(F)F)cc(C(F)(F)F)c2)[nH]n1 was read as HepG2 tox-1 -22%, S2 tox inconclusive, ATXN2 expr inh inconclusive, TGFb inhibitor 16µM*, LDHA inh -2, TGFb confirm 16µM*, HepG2 tox-2 inconclusive, CCL64 TGFb inh inconclusive and COP TGFb inh 21%.
O=C(CSc1nc(-c2ccc(Cl)cc2)cs1)Nc1cccc([N+](=O)[O-])c1 was read as HepG2 tox-1 -31%, S2 tox inconclusive, TGFb inhibitor 10µM*, LDHA inh -1, IDH1 R132H inh -4%, TGFb confirm inconclusive, HepG2 tox-2 inconclusive, CCL64 TGFb inh -5% and COP TGFb inh 59%.
CCOC(=O)c1cc(NCc2cccc(Cl)c2Cl)ccc1N1CCOCC1 was read as LDHA inh -8.
For FC(F)(F)c1cccc(-c2nc3nc(Cl)c(Cl)nc3[nH]2)c1 the results were HepG2 tox-1 -33%, S2 tox inactive, TGFb inhibitor 2.2µM*, LDHA inh -6, IDH1 R132H inh 39%, TGFb confirm 6.5µM*, HepG2 tox-2 6.5µM*, CCL64 TGFb inh 5.2µM* and COP TGFb inh 64%.
For CCc1ccc(CCC(=O)Nc2ncc(Cc3ccccc3Cl)s2)o1 the results were HepG2 tox-1 -34%, S2 tox inactive, ATXN2 expr inh -10%, TGFb inhibitor 2µM*, LDHA inh -14, IDH1 R132H inh -2%, TGFb confirm inconclusive, HepG2 tox-2 -19%, CCL64 TGFb inh -28% and COP TGFb inh -6%.
Nc1nc(N)c2cc(Sc3ccc(Cl)cc3)ccc2n1 was read as HepG2 tox-1 -114%, TGFb inhibitor inconclusive, LDHA inh -10 and IDH1 R132H inh -4%.
Screening COC(=O)[C@@]1(Cc2ccccc2)[C@H]2C(=O)N(Cc3ccccc3)C(=O)[C@H]2[C@H]2CN=C(SCC3CC3)N21 returned HepG2 tox-1 -15%, S2 tox inconclusive, ATXN2 expr inh -17%, TGFb inhibitor 11µM*, LDHA inh -1, IDH1 R132H inh 3%[38.3 µM], TGFb confirm inconclusive, HepG2 tox-2 inconclusive, CCL64 TGFb inh inconclusive and COP TGFb inh 37%.
Cc1ccc(NC(=O)CN2C(=O)COc3ccc(S(=O)(=O)Nc4ccccc4)cc32)c(C)c1 was read as HepG2 tox-1 -9%, S2 tox inconclusive, ATXN2 expr inh 10%, TGFb inhibitor inconclusive, LDHA inh 3 and IDH1 R132H inh -7%.
For CCCn1nc(C(=O)Nc2cc(S(=O)(=O)N(C)C)ccc2OC)c2ccccc2c1=O the results were LDHA inh -1.
`O=[N+]([O-])c1ccccc1CCc1ccccc1[N+](=O)[O-]` gave HepG2 tox-1 -12%, S2 tox inactive, ATXN2 expr inh 3%, TGFb inhibitor 18%, LDHA inh 27 and IDH1 R132H inh -10%.
O=C(NNC(=O)c1ccc([N+](=O)[O-])o1)c1ccccc1 was read as HepG2 tox-1 -26%, S2 tox inconclusive, ATXN2 expr inh -24%, TGFb inhibitor 7.9µM*, LDHA inh 4, IDH1 R132H inh 9%, TGFb confirm 16µM*, HepG2 tox-2 18µM*, CCL64 TGFb inh 3% and COP TGFb inh 52%.
For Cc1cc(NCc2ccccn2)n2nc(C)c(-c3ccccc3Cl)c2n1 the results were LDHA inh -5.
`COc1ccc(-c2c(=O)n(OC)c3ccccc3[n+]2[O-])cc1OC` gave HepG2 tox-1 -27%, S2 tox inactive, ATXN2 expr inh 8%, TGFb inhibitor -1%, LDHA inh 2 and IDH1 R132H inh 0%.
Screening Cc1ccc(NS(=O)(=O)c2ccc(OCC(=O)Nc3cccc([N+](=O)[O-])c3)c(C)c2)cc1 returned HepG2 tox-1 -20%, S2 tox inconclusive, ATXN2 expr inh inconclusive, TGFb inhibitor 11µM*, LDHA inh -9, IDH1 R132H inh -4%, TGFb confirm -78%, HepG2 tox-2 -25%, CCL64 TGFb inh 10% and COP TGFb inh 37%.
Screening CN(C(=O)c1ccc(NC(=O)Cc2cccc(NC(=O)C3CCN(C(=O)CCc4ccccc4)CC3)c2)cc1)C1CCCC1 returned HepG2 tox-1 -10%, S2 tox inactive, ATXN2 expr inh -16%, TGFb inhibitor 13µM*, LDHA inh -21, IDH1 R132H inh 1%, TGFb confirm inconclusive, HepG2 tox-2 -2%, CCL64 TGFb inh 13% and COP TGFb inh 7%.
For COC(=O)C(C)NC(=O)C12CC3(C)CC(C)(CC(C)(C3)C1)C2 (configuration not stated) the results were LDHA inh -2.
Screening Cc1cc(NC(=O)c2ccccc2NS(=O)(=O)c2c(C)c(C)cc(C)c2C)no1 returned HepG2 tox-1 -21%, S2 tox inactive, ATXN2 expr inh -2%, TGFb inhibitor inconclusive, LDHA inh -8 and IDH1 R132H inh -1%.
